From PubChem BioAssay
Most compounds without a hit are left out; they make up all but 2.9% or so of the library.
SMARCA2 activ = increases SMARCA2 function in MMTV reporter cells | activation, % at 9.1 µM | AID 652017 | MG213 cells, MMTV-luciferase reporter, dexamethasone, overnight | hit rate 1% among 370,000; in the data active = activation above about 7.8%;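 note: 0% = vehicle wells and 100% = reference activator wells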
FXN GAA850 act = activators of GAA850 frataxin (FXN) promoter; HEK293 lucGAA850 FXN promoter luciferase reporter, 24 h; percent of 10 µM SAHA response; activation, % at 6 µM; hit rate 0.56% among 360,000; AID 540364;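 active = activation above the average of all compounds screened plus 3 SD, cutoff fixed separately per campaign, cut at about 7.5% in these data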;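 note: 0% = DMSO wells and 100% = 10 µM SAHA wells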
proKLK7 act = proKLK7 (human) activation, primary screen | activation, % at 7 µM | purified proKLK7, EDANS-DABCYL substrate fluorescence; 100% is mature enzyme control, 0% vehicle | hit rate 0.9% among 370,000 | AID 652039 | P49862;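 active = activation above the mean of all tested compounds plus 3 SD, computed per campaign excluding outliers beyond control limits, cut at about 13% in these data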
Target sequence (P49862 whole entry, looked up): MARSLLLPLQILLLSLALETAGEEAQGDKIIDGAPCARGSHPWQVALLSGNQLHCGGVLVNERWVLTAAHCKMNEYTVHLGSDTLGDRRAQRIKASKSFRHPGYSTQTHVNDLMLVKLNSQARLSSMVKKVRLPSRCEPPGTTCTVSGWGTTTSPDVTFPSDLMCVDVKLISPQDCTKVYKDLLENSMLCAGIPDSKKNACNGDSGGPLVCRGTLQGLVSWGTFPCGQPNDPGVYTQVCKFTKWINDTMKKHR
FAS-TE inh = inhibitors of human fatty acid synthase thioesterase domain | recombinant FAS-TE, OMFH fluorogenic substrate, fluorescence endpoint | inhibition, % at 15 µM | hit rate 0.67% among 360,000 | AID 602261;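 active = compounds whose normalised, plate-corrected inhibition of enzyme fluorescence in the single-dose primary screen is 50% or more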;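 note: 0% = DMSO with enzyme and 100% = substrate without enzyme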
SMARCA2 act conf = SMARCA2 activation, confirmation screen. shares compounds with SMARCA2 activ. MG213 cells, MMTV-luciferase with dexamethasone, luminescence, overnight; MG213 cells expressing E1A, Rb sequestered; DMSO wells 0%, reference activator 100%. activation, % at 9.1 µM. hit rate 30% among 3,500. AID 652260;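 active = activation above its plate's cutoff, the mean activation of tested wells plus 3 SD, cut at about 7.9% in these data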
GAL4-VP16 Luc = GAL4-VP16 reporter activation counter-screen | hit rate 41% among 3,500 | AID 686939 | HEK293 GAL4-VP16 pG5luc reporter, luciferase luminescence; scaled: DMSO wells 0%, SAHA wells 100% | shares compounds with SMARCA2 activ | activation, % at 9.1 µM;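 active = activation above the solvent-only control well mean plus 3 SD, averaged across control plates, cut at about 5.2% in these data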
* hit, by the source's call; · = no result shown.

SMILES	SMARCA2 activ	FXN GAA850 act	proKLK7 act	FAS-TE inh	SMARCA2 act conf	GAL4-VP16 Luc
CCc1cc(=O)oc2cc(C)cc(OCC(=O)C(C)(C)C)c12	-3	0	6	10	·	·
Fc1ccc(-c2cc(-c3cccs3)cc(-c3ccccc3)n2)cc1	-4	1	0	36	·	·
Cc1ccc(Nc2nc(N)nc(CN3CCN(C(=O)c4ccco4)CC3)n2)cc1Cl	8.5*	3	0	-1	1	1
O=C(Cc1csc(Nc2nc(=S)[nH]c3ccccc23)n1)NCCCN1CCN(c2ccccc2F)CC1	15*	0	-24	0	9.6*	2
CCN(CC)CCNC(=O)C1(O)c2cc(Br)ccc2NC(=O)N1c1cccc(OC)c1 (stereo unspecified)	-1	1	0	-6	·	·
Cc1nc(-c2cc(C#N)c(Sc3ccc(Cl)cc3Cl)nc2C)cs1	10*	0	0	34	-1	0
CC(=O)Nc1ccc(N2Cc3ccccc3C2)cc1	-1	-4	0	-2	·	·
Cc1cc2nc(/C=C/c3cccnc3)[nH]c2cc1C	8.7*	0	44*	1	16*	27*
Cc1ccc(NC(=O)c2cc(N3C(=O)C=CC3=O)ccc2N2CCOCC2)cc1	0	4	1	12	·	·
CCC(Sc1nc2ccccc2c(=O)n1CC1CCCO1)C(=O)NCc1cccnc1 (stereo unspecified)	8.3*	-4	0	-7	0	0
O=C(Nc1ccc(Cl)cn1)c1ccc([N+](=O)[O-])o1	11*	4	1	-1	14*	4
Cc1coc2c1c(C)cc1oc(=O)c(Cc3ccccc3)c(C)c12	3	-2	0	-1	·	·
O=C(N/N=C/c1ccoc1)c1ccccc1	3	2	-1	-2	·	·
Oc1ccc(-c2csc(Nc3ncccn3)n2)c(O)c1	9.4*	3	1	2	11*	10*
COC(=O)CSc1nc(C)cc(C(F)(F)F)c1C#N	-1	-1	4	2	·	·
O=C1CCCC2=C1C(c1ccco1)Nc1ccc3ccccc3c12 (stereo unspecified)	20*	0	1	6	8.3*	1
COc1ccc(NC(=O)C[C@H]2C(=O)N(C3CCCCC3)C[C@@H]2CSC)cc1	8.3*	-1	0	-6	-2	1
COc1ccccc1-c1nnc(N)s1	0	1	0	-9	·	·
O=[N+]([O-])c1cccc(-c2ccc(/C=N/Nc3nc(N4CCCCC4)nc(N4CCCCC4)n3)o2)c1	8.9*	0	1	38	-5	0
O=C(Nc1cccc(F)c1)c1ccccc1-c1ccccc1	9.0*	0	0	3	0	-1
CCN1C(=O)[C@H]2[C@@H](c3ccc(C)cc3)N3C(=O)N(c4cccc(Br)c4)C(=O)[C@@]3(C)[C@H]2C1=O	0	3	1	5	·	·
COc1ccc(CNC(=O)C(c2ccc(C)cc2)N(Cc2cccs2)C(=O)c2ccc3c(c2)OCCO3)cc1 (stereo unspecified)	-1	-9	0	34	·	·
COC(=O)c1cccc(NC(=O)/C=C/c2ccc3c(c2)OCO3)c1	8.2*	0	1	12	-2	4
O=C(NCc1cccnc1)Nc1ccc(Cl)c(Cl)c1	8.1*	2	1	8	1	3
CCS(=O)(=O)N1Cc2ccccc2CC1C(=O)Nc1ccc(F)c(F)c1 (stereo unspecified)	15*	2	0	2	8	4
SMILES	SMARCA2 activ	FXN GAA850 act	proKLK7 act	FAS-TE inh	SMARCA2 act conf	GAL4-VP16 Luc
COc1ccc([C@H]2CC(=O)C=C(c3ccc4c(c3)OCCO4)C2)cc1	8.3*	1	-2	9	2	2
Cc1ccc(-n2c(C)csc2=N)cc1	8.7*	7	0	-5	8	19*
COc1ccccc1NS(=O)(=O)c1cccc(NC(=O)c2cc3ccccc3oc2=O)c1	8.1*	3	0	-1	4	9.5*
CCN1C(=O)[C@H]2[C@@H](c3ccc(C)cc3)N3C(=O)N(c4cccc(F)c4)C(=O)[C@@]3(CC)[C@H]2C1=O	-1	3	-1	-8	·	·
CN(C)C(/C=C/Nc1ccc(O)cc1)=C(C#N)C#N	-1	3	0	-5	·	·
Cc1ccc(NC(=S)NCc2cccs2)c(C)c1	10*	3	0	-1	-2	1
OCCN(Cc1ccccc1)Cc1ccc(Cl)cc1Cl	8.2*	-1	0	14	-3	-1
